From PubChem BioAssay (NCI) come the findings set out here.

About 79,000 compounds went through this panel and 15% of them were active in at least one assay; those are over-represented in the sample as a whole. A number with no mark means an inactive call. Active and inactive are the calls of the source. Cut-off read from the data, not from the text of the source: active = growth inhibition above about 70%; inactive = the rest.

A short description of one experiment: NCI Yeast Anticancer Drug Screen. Data for the rad50 strain (AID 155).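 Note: 0% = growth of vehicle-only cultures of the same strain.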 The settings on record: S. cerevisiae rad50 strain growth inhibition; at 50.0 µM (retest, dose inferred, filed as 5.0); hits give high values. In short, it runs like this: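 Vehicle-treated cultures provide the reference for the growth inhibition reported for compound-exposed, repair-deficient yeast.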
In the case of `COC(=O)[C@H]1O[C@H]1c1ccncc1`, the growth inhibition is -5%.

As for `O=[N+]([O-])c1ccc(NSc2ccccc2)cc1`, the growth inhibition is 98% (active).

Take `OCCOCCO[P+]1(OCCOCCO)n2c3ccc2C(c2ccccc2)=C2C=CC(=N2)C(c2ccccc2)=c2ccc(n21)=C(c1ccccc1)C1=NC(=C3c2ccccc2)C=C1`: the growth inhibition was 98% (active).

As for `NCCSC1(O)C(=O)c2ccccc2-c2ccccc21` (stereo not given), the growth inhibition is 98% (active).

In the case of `C/C=C(\C)C(=O)O[C@@H]1CC(C)(C)CC2C3=CCC4[C@]56CC[C@](O)(OC5)C(C)(C)C6CC[C@@]4(C)C3(C)CC[C@]21C(=O)O` (stereo not given in full), the growth inhibition is 90% (active).

`CSC(=S)NN=C1CCCCC1`: the growth inhibition was 97% (active).

Take `O=C1c2ccccc2C(O)(C#Cc2ccccc2)c2cnccc21` (stereo not given): the growth inhibition was 96% (active).

`CCCCCC(CCCCC)C(=O)O`: the growth inhibition is 63%.

Turning to `CC(C)(N=Nc1ccc([N+](=O)[O-])cc1)[N+](=O)[O-]`, the growth inhibition was 97% (active).

Consider `CCCCCCCCCCCCCC(=O)N1CCOCC1`, for which the growth inhibition is 99% (active).

For the compound `CCOc1ccccc1-c1nc2c(s1)C(=O)c1ccccc1C2=O`, the growth inhibition is 98% (active).

Turning to `c1ccc2c(c1)C[n+]1ccc3ccccc3c1-c1c3ccccc3cc[n+]1C2`, the growth inhibition is 28%.

On to `Nc1cc2c(c[n+](CCCCCCCCCC[n+]3cc4c5ccccc5c(N)cc4c4ccccc43)c3ccccc23)c2ccccc12`, for which the growth inhibition is 94% (active).

Regarding `Cc1ccc(N=C(N)NN=C(c2ccc(Cl)cc2)c2ccc(Cl)cc2)cc1`, the growth inhibition is 67%.

Turning to `O/N=C(/C[n+]1csc2ccccc21)c1ccccc1`, the growth inhibition is 82% (active).

As for `COc1ccc(C2Oc3c(cccc3OC)C=C2[N+](=O)[O-])cc1` (stereo not given), the growth inhibition is 96% (active).

Turning to `O=C(O)c1c2c(cc3c1CC1(Cc4cc5c(cc4C1=O)CCC5)C3)CCC2` (stereo not given), the growth inhibition was 67%.

For `CSc1ncnc2ncn(C3OC(CO)C(O)C3O)c12` (stereo not given), the growth inhibition is -1%.

For the compound `CC1SC(=S)N(c2ccc(Cl)cc2)C1=O` (stereo not given), the growth inhibition was 68%.

As to `CCOC(=O)C(C(C)=O)C1=C(Cl)C(=O)c2ccccc2C1=O` (stereo not given), the growth inhibition was 100% (active).

As to `CC(C)(C)c1cc(C(O)(C(F)(F)F)C(F)(F)F)c(S)c(C(O)(C(F)(F)F)C(F)(F)F)c1`, the growth inhibition is 98% (active).

For the compound `O=[N+]([O-])C1C(c2ccccc2)CC=CC1N1CCCC1` (stereo not given), the growth inhibition is 97% (active).

Take `COc1ccc2nc3cc(Cl)ccc3c(NCCNc3c4ccc(Cl)cc4nc4ccc(OC)cc34)c2c1`: the growth inhibition was 97% (active).

As for `CCN(CC)CCNc1nc(N)c2nc(-c3ccccc3)c(-c3ccccc3)nc2n1`, the growth inhibition was 51%.

In the case of `CC(=O)OCC(=O)[C@@]1(O)CC[C@H]2[C@@H]3CCC4=CC(=O)C=C[C@]4(C)[C@@]3(F)[C@@H](O)C[C@@]21C`, the growth inhibition is 41%.

Turning to `O=Cc1cc(S(=O)(=O)c2ccc(O)c(C=O)c2)ccc1O`, the growth inhibition is 22%.

Take `OCc1cccc2c1Oc1ccccc1S2`: the growth inhibition was 55%.

Turning to `O=C(CCN1CCCC1)c1ccc(Oc2ccc(F)cc2)cc1`, the growth inhibition was 50%.

With `Cc1ccccc1N1CCN(c2c3c(nc4ccccc24)CCCCC3)CC1`, the growth inhibition is 94% (active).

Regarding `CNC(Cc1ccccc1)c1ccc(OC)c2ccccc12` (stereo not given), the growth inhibition is 9%.

`CCCCN(CCCC)Cc1ccc(NC(C(=O)c2ccccc2)c2ccccc2)cc1` (stereo not given): the growth inhibition was 46%.

`CCS(=O)(=O)/C=C(\C#Cc1ccccc1)c1ccccc1`: the growth inhibition is 84% (active).

For `CN(C)c1c([N+](=O)[O-])cc(N2C(=O)C=CC2=O)cc1[N+](=O)[O-]`, the growth inhibition is 91% (active).

In the case of `CNC(=N)c1ccc(NC(=N)c2ccc(NC(=O)c3ccc(C(=O)Nc4ccc(C(=N)Nc5ccc(C(=N)NC)cc5)cc4)cc3)cc2)cc1`, the growth inhibition was 54%.

On to `O=[N+]([O-])c1ccc(-c2nc3ccc(F)cc3[nH]2)o1`, for which the growth inhibition is 99% (active).

For the compound `CCCCCCC(=O)CC(SCCN)c1ccccc1Cl` (stereo not given), the growth inhibition is 52%.

For the compound `O=C(CC(c1ccccc1Cl)C(C(=O)O)c1ccccc1)c1ccccc1` (stereo not given), the growth inhibition was 72% (active).

Consider `CC([N+](=O)[O-])C1(O)C(=O)c2cccc3cccc1c23` (stereo not given), for which the growth inhibition was 55%.

With `CC(=O)N(C1=C(Cl)C(=O)c2ccccc2C1=O)c1ccc(Cl)cc1`, the growth inhibition is 99% (active).

For `CCOC(=N)CCCSSc1ccc(N=[N+]=[N-])cc1`, the growth inhibition was 99% (active).

The same experiment, now with this note: S. cerevisiae rad50 strain growth inhibition; at 50.0 µM; hits give high values.
Turning to `COC(=O)[C@H]1O[C@H]1c1ccncc1`, the growth inhibition was 18.2%.

As to `O=[N+]([O-])c1ccc(NSc2ccccc2)cc1`, the growth inhibition is 89.2% (active).

Take `OCCOCCO[P+]1(OCCOCCO)n2c3ccc2C(c2ccccc2)=C2C=CC(=N2)C(c2ccccc2)=c2ccc(n21)=C(c1ccccc1)C1=NC(=C3c2ccccc2)C=C1`: the growth inhibition is 91.3% (active).

On to `NCCSC1(O)C(=O)c2ccccc2-c2ccccc21` (stereo not given), for which the growth inhibition is 98.8% (active).

For the compound `C/C=C(\C)C(=O)O[C@@H]1CC(C)(C)CC2C3=CCC4[C@]56CC[C@](O)(OC5)C(C)(C)C6CC[C@@]4(C)C3(C)CC[C@]21C(=O)O` (stereo not given in full), the growth inhibition was 86.5% (active).

`CSC(=S)NN=C1CCCCC1`: the growth inhibition was 90.9% (active).

With `O=C1c2ccccc2C(O)(C#Cc2ccccc2)c2cnccc21` (stereo not given), the growth inhibition was 97.8% (active).

Take `CCCCCC(CCCCC)C(=O)O`: the growth inhibition is 78.6% (active).

Turning to `CC(C)(N=Nc1ccc([N+](=O)[O-])cc1)[N+](=O)[O-]`, the growth inhibition was 95.8% (active).

As for `CCCCCCCCCCCCCC(=O)N1CCOCC1`, the growth inhibition is 97.8% (active).

Turning to `CCOc1ccccc1-c1nc2c(s1)C(=O)c1ccccc1C2=O`, the growth inhibition is 90% (active).

For the compound `c1ccc2c(c1)C[n+]1ccc3ccccc3c1-c1c3ccccc3cc[n+]1C2`, the growth inhibition is 64.2%.

On to `Nc1cc2c(c[n+](CCCCCCCCCC[n+]3cc4c5ccccc5c(N)cc4c4ccccc43)c3ccccc23)c2ccccc12`, for which the growth inhibition was 88% (active).

On to `Cc1ccc(N=C(N)NN=C(c2ccc(Cl)cc2)c2ccc(Cl)cc2)cc1`, for which the growth inhibition was 65.7%.

Regarding `O/N=C(/C[n+]1csc2ccccc21)c1ccccc1`, the growth inhibition was 35.3%.

Take `COc1ccc(C2Oc3c(cccc3OC)C=C2[N+](=O)[O-])cc1` (stereo not given): the growth inhibition is 40.5%.

As for `O=C(O)c1c2c(cc3c1CC1(Cc4cc5c(cc4C1=O)CCC5)C3)CCC2` (stereo not given), the growth inhibition is 89.4% (active).

For `CSc1ncnc2ncn(C3OC(CO)C(O)C3O)c12` (stereo not given), the growth inhibition is 9.65%.

Turning to `CC1SC(=S)N(c2ccc(Cl)cc2)C1=O` (stereo not given), the growth inhibition was 71% (active).

As for `CCOC(=O)C(C(C)=O)C1=C(Cl)C(=O)c2ccccc2C1=O` (stereo not given), the growth inhibition is 99.3% (active).

In the case of `CC(C)(C)c1cc(C(O)(C(F)(F)F)C(F)(F)F)c(S)c(C(O)(C(F)(F)F)C(F)(F)F)c1`, the growth inhibition is 98.8% (active).

`O=[N+]([O-])C1C(c2ccccc2)CC=CC1N1CCCC1` (stereo not given): the growth inhibition was 98.5% (active).

As for `COc1ccc2nc3cc(Cl)ccc3c(NCCNc3c4ccc(Cl)cc4nc4ccc(OC)cc34)c2c1`, the growth inhibition is 98.5% (active).

On to `CCN(CC)CCNc1nc(N)c2nc(-c3ccccc3)c(-c3ccccc3)nc2n1`, for which the growth inhibition was 95.3% (active).

With `CC(=O)OCC(=O)[C@@]1(O)CC[C@H]2[C@@H]3CCC4=CC(=O)C=C[C@]4(C)[C@@]3(F)[C@@H](O)C[C@@]21C`, the growth inhibition is 0.4%.

Consider `O=Cc1cc(S(=O)(=O)c2ccc(O)c(C=O)c2)ccc1O`, for which the growth inhibition is 98.7% (active).

Turning to `OCc1cccc2c1Oc1ccccc1S2`, the growth inhibition was 52.4%.

Regarding `O=C(CCN1CCCC1)c1ccc(Oc2ccc(F)cc2)cc1`, the growth inhibition was 69.8%.

For the compound `Cc1ccccc1N1CCN(c2c3c(nc4ccccc24)CCCCC3)CC1`, the growth inhibition is 97.2% (active).

For `CNC(Cc1ccccc1)c1ccc(OC)c2ccccc12` (stereo not given), the growth inhibition was 18.2%.

In the case of `CCCCN(CCCC)Cc1ccc(NC(C(=O)c2ccccc2)c2ccccc2)cc1` (stereo not given), the growth inhibition was 85.8% (active).

On to `CCS(=O)(=O)/C=C(\C#Cc1ccccc1)c1ccccc1`, for which the growth inhibition was 79.2% (active).

`CN(C)c1c([N+](=O)[O-])cc(N2C(=O)C=CC2=O)cc1[N+](=O)[O-]`: the growth inhibition is 91.8% (active).

For `CNC(=N)c1ccc(NC(=N)c2ccc(NC(=O)c3ccc(C(=O)Nc4ccc(C(=N)Nc5ccc(C(=N)NC)cc5)cc4)cc3)cc2)cc1`, the growth inhibition was 70.2% (active).

With `O=[N+]([O-])c1ccc(-c2nc3ccc(F)cc3[nH]2)o1`, the growth inhibition was 99.6% (active).

For `CCCCCCC(=O)CC(SCCN)c1ccccc1Cl` (stereo not given), the growth inhibition is 99.2% (active).

`O=C(CC(c1ccccc1Cl)C(C(=O)O)c1ccccc1)c1ccccc1` (stereo not given): the growth inhibition is 81% (active).

On to `CC([N+](=O)[O-])C1(O)C(=O)c2cccc3cccc1c23` (stereo not given), for which the growth inhibition was 64.2%.

In the case of `CC(=O)N(C1=C(Cl)C(=O)c2ccccc2C1=O)c1ccc(Cl)cc1`, the growth inhibition was 97.8% (active).

In the case of `CCOC(=N)CCCSSc1ccc(N=[N+]=[N-])cc1`, the growth inhibition was 98.7% (active).
